By inhibition is commonly meant the change of the read-out against control, counted positive when it falls. The viability is the share of living cells, or the viability signal relative to a control.

Values joined by “and” are separate entries in the source; they are usually repeats but may differ in a detail not shown here. Equal entries are not always repeated. Active and inactive are the calls of the source. Unless noted, no stated cut-off is given here; in the data, active means inhibition above about 80%; inactive means the rest.

The nature of assay [1]: kinase inhibitors against Plasmodium liver-stage infection, cell-based, known kinase inhibitor set, luminescence, hepatoma host viability (AID 624392; call rule not given here;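 further: infected cells incubated roughly two days before readout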). The conditions noted are these: Plasmodium liver stage in hepatoma cells, luciferase luminescence, concentration not given here; liver cell % of control: measured here: host liver cell viability; parasite % of control: stronger effect = lower value.

The nature of assay [2]: phospholipid biosynthesis inhibitors in animal cells, primary screen, cell-based, LOPAC library, screen 4 (AID 1347384; call rule not given here). The conditions noted are these: phospholipid biosynthesis inhibition screen, at 10 µM.
The nature of assay [3]: circadian clock period modulators, cell-based, LOPAC library, luminescence reporter (AID 2774; call rule not given here;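 further: values are relative to mean of DMSO wells on each plate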). Particulars: circadian reporter cells, at 7 µM, actives lie on both sides.
The test system of assay [4] is Hepatitis C virus NS3 helicase. Description: HCV NS3 helicase inhibitors, primary screen, biochemical, fluorescence polarization, LOPAC1280 library (AID 687035; in the data active means inhibition above about 37%). The conditions noted are these: Purified HCV NS3 helicase, Cy5-dT15 ssDNA binding fluorescence polarization; stronger effect = higher value; concentration not given here. (Polarisation of emitted light reports the rotation of a fluorescent probe.)

The nature of assay [5]: Cy5 fluorescence quenching or enhancement artefacts, artefact control for HCV NS3 helicase inhibitor project, biochemical, LOPAC1280 (AID 687037; call rule not given here). The conditions noted are these: Cy5-DNA-NS3h complex fluorescence interference counterscreen. In general terms: Counterscreens check selectivity or assay interference.
Assay [6] is described as follows: inhibitors of Cryptococcus chitosan production, flow cytometry, Cibacron Brilliant Red staining (AID 1347148; call rule not given here;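 further: compound exposure lasted three days at 37 degrees C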). The conditions noted are these: Cryptococcus neoformans chitosan, stronger effect = lower value; at 10 µM unless noted.
Assay [7] in a line: viability rescue of complex I mutant cybrids, primary screen, cell-based, galactose medium, ATP luminescence (AID 1645843;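 active means z-score of at least 1.8 in each of two replicates, scored against plate mean and spread of sample wells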;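 further: positive z means more ATP and so rescue of galactose-driven cybrid death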). The conditions noted are these: complex I mutant cybrid cells, 72 h, stronger effect = higher value.
A short description of assay [8]: liver-stage malaria parasite growth inhibition, primary screen, cell-based, HepG2, luciferase luminescence, HepG2 viability (AID 624349; in the data active means parasite load remaining mostly below about 12%, no sharp cut-off; inactive means mostly above about 10%;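 further: 100% = mean of DMSO negative control wells on the same plate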). Particulars: P. berghei liver stage in HepG2, luciferase luminescence, concentration not given here; parasite load remaining: stronger effect = lower value; viability: measured here: HepG2 viability without parasites.
Assay [9] can be described thus: LFS_MB_1R medulloblastoma cell growth inhibition, synergistic combos for chromothripsis tumors, cisplatin or BGB combos (AID 1671452).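 Further: cells exposed for 96 hours before readout.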 The conditions noted are these: LFS_MB_1R medulloblastoma cells, stronger effect = higher value.
A short description of assay [10]: CRL2098 osteosarcoma cell growth inhibition, synergistic combos for chromothripsis tumors, BGB or cisplatin IC20 combos (AID 1671454).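 Further: cells exposed for 96 h before readout; 0% = vehicle DMSO and 100% = killing by high DMSO.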 Particulars: CRL2098 osteosarcoma cells, drug combinations, stronger effect = higher value.
A short description of assay [11]: HD-MB03 medulloblastoma cell growth inhibition, synergistic combos for chromothripsis tumors, BGB or cisplatin IC20 combos (AID 1671455; in the data active means inhibition above about 83%;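 further: 0% = vehicle DMSO and 100% = high DMSO as cytotoxic control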). The conditions noted are these: HD-MB03 medulloblastoma cells, stronger effect = higher value.
The nature of assay [12]: UWB1.289 ovarian carcinoma cell growth inhibition, synergistic combos for chromothripsis tumors, BGB or cisplatin combos (AID 1671456).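 Further: cells exposed to compound for four days; 0% = vehicle DMSO and 100% = killing by high DMSO.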 The conditions noted are these: UWB1.289 ovarian carcinoma cells, stronger effect = higher value.
A short description of assay [13]: LFS_MB_2R medulloblastoma cell growth inhibition, synergistic combos for chromothripsis tumors, cisplatin combos (AID 1671457).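 Further: cells exposed to compound for four days before readout.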 The conditions noted are these: LFS_MB_2R medulloblastoma cells, stronger effect = higher value.
Assay [14] can be described thus: UWB1.289_BRCA1 ovarian cancer growth, cell-based, BGB or cisplatin combinations (AID 1671459). Particulars: UWB1.289 BRCA1 ovarian carcinoma, drug combinations, stronger effect = higher value.
The nature of assay [15]: human astrocyte viability loss, single and combined drugs, cytotoxicity control for chromothriptic childhood tumor combination screen, cell-based, BGB or cisplatin IC20 combos (AID 1671460).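 Further: cells exposed to compounds for 96 hours before viability readout; 0% = vehicle and 100% = killing control.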 Particulars: Human astrocytes, drug combinations, stronger effect = higher value.
Assay [16] in a line: hESC survival regulators, cell-based (AID 493140; call rule not given here;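 further: cells exposed to compounds for four days before counting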). The conditions noted are these: human embryonic stem cell survival screen; stronger effect = higher value.
The target of assay [17] is NAD(+) hydrolase SARM1 (Homo sapiens) (UniProt Q6SZW1). Briefly: SARM1 TIR NADase inhibitors, cell lysate, NAD-Glo luminescence (AID 1508614;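 active means compound whose remaining NAD level is above about 45 nM, limit read from the data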). The conditions noted are these: SAM-TIR HEK293T lysate NADase, at 1 µM, stronger effect = higher value.
Chain of NAD(+) hydrolase SARM1 (Homo sapiens) (Q6SZW1 whole entry, looked up): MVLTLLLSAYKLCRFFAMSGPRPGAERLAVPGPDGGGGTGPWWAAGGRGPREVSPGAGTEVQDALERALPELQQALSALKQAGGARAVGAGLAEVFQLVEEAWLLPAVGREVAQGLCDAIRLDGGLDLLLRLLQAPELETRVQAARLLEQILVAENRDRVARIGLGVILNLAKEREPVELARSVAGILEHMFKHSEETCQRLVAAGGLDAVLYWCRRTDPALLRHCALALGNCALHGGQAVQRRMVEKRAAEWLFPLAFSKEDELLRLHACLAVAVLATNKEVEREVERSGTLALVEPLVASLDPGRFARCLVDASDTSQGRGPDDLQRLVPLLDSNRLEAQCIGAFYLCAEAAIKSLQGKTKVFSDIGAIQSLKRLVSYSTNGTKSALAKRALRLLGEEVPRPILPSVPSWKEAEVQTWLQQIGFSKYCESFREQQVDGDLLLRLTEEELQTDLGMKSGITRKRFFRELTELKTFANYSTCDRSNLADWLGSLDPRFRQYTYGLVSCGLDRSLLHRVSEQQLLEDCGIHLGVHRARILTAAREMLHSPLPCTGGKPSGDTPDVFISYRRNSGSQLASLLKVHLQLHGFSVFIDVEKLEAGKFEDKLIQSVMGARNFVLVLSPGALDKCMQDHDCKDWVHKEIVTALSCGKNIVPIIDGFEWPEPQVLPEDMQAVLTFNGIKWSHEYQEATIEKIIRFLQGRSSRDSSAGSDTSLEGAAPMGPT
Where [18] appears, read: measured here: combination with BGB IC40, at 0.05 µM.
Where [19] appears, read: measured here: combination with cisplatin, at 0.5 µM.
Where [20] appears, read: measured here: combination with cisplatin, at 5 µM.
Setting [21] is: measured here: combination with BGB at IC20, at 0.5 µM.
Setting [22] is: measured here: combination with cisplatin at IC20, at 0.5 µM.
Setting [23] is: measured here: combo with BGB at IC20, at 0.5 µM.
Setting [24] is: measured here: combo with cisplatin at IC20, at 0.5 µM.
Setting [25] is: measured here: inhibition with BGB combination, at 0.05 µM.
Setting [26] is: measured here: inhibition with cisplatin combination, at 0.05 µM.
The mark [27] stands for this setting: BGB combination, concentration series, at 5 µM.
Where [28] appears, read: cisplatin combination, concentration series, at 5 µM.
Setting [29] is: measured here: combo with BGB IC20, at 0.5 µM.
Setting [30] is: measured here: combo with cisplatin IC20, at 0.5 µM.

As to `COCCNCCCn1c(C(=O)CF)c(-c2ccc(C)cc2)c2c(N)ncnc21`, in assay [1], the parasite % of control was 34.2% (inactive) and 108% (inactive) and 115% (inactive).
Take `COc1cc(Oc2ccnc3cc(OC)c(OC)cc23)ccc1NC(=O)NC(C)c1nccs1` (stereo unspecified): in assay [1], the liver cell % of control was 91.8% and 94.8% and 112%; the parasite % of control is 110% (inactive) and 137% (inactive) and 49.5% (inactive).
As for `COc1ccc(Cc2nccc3cc(OC)c(OC)cc23)cc1OC`, the call in [2] was inactive.
Consider `OCc1ccc(-c2nn(Cc3ccccc3)c3ccccc23)o1`, for which the period change in [3] is -0.37 h (inactive). Also, in assay [4], the inhibition is 0% (inactive). Moreover, the fluorescence ratio (interference) in assay [5] was 1 (inactive). For the same compound, the fold fluorescence in assay [6] is 11.2 [at 164.3 µM] (inactive). The call in assay [2] was inactive. Moreover, the z-score in assay [7] is -0.46 (inactive).
As for `Cc1cc(C(C)Nc2ccccc2)c2nc(N3CCOCC3)cc(=O)n2c1` (stereo unspecified), in assay [8], the parasite load remaining was 33.1% (inactive) and the viability was 62.4%. In addition, in [1], the liver cell % of control was 99% and 87.4% and 105%; the parasite % of control was 84.7% (inactive) and 70.8% (inactive) and 54.4% (inactive).
On to `Cc1cnc(CNC(=O)c2c(=O)c3ccc(N4CCCN(C)CC4)nc3n3c2sc2ccccc23)cn1`, for which the inhibition was 6.38% (inactive) and -24.6% (inactive) in assay [9] (at 0.5 µM); -8.97% and -9.02% in assay [9] (setting [18]); 91.9% and 6.04% in [9] (setting [19]); 104% and 102% in assay [9] (setting [20]); 31.8% (inactive) and -46.4% (inactive) in assay [10] (at 0.5 µM); 40.6% and -32.3% in [10] (setting [21]). In addition, the inhibition in assay [10] (setting [22]) was 37% and -70.3%; in [11] (at 0.5 µM), 51.2% (inactive) and 21.9% (inactive); in [11] (setting [23]), 53.1% and 31.3%; in assay [11] (setting [24]) it was 36.7% and 11.5%; in assay [12] (at 0.5 µM) it was 39.7% (inactive) and 9.86% (inactive); in [12] (setting [25]) it was -5.3% and -40%. Also, the inhibition in assay [12] (setting [26]) was -10.5% and -7.68%; in [13] (at 0.5 µM), -14.9% (inactive) and -31.5% (inactive); in [13] (setting [19]) it was -16.1% and -30.8%; in assay [13] (setting [20]), 108% and -28.8%; in assay [14] (setting [27]), 117% and 38.3%; in assay [14] (at 0.5 µM), 44.8% (inactive) and 2% (inactive). Moreover, the inhibition is 122% and 71.6% in [14] (setting [28]); 45.8% (inactive) and 19.7% (inactive) in assay [15] (at 0.5 µM); 41.5% and 16.4% in assay [15] (setting [29]); 31.2% and 2.96% in assay [15] (setting [30]).
In the case of `Cn1cc(-c2ccc3nnc(C(F)(F)c4ccc5ncccc5c4)n3n2)cn1`, in assay [1], the liver cell % of control was 86.8% and 81.6% and 92.2%; the parasite % of control is 347% (inactive) and 352% (inactive) and 281% (inactive).
In the case of `COc1cc2ncnc(-n3nc(-c4ccccn4)nc3N)c2cc1OC`, the inhibition in assay [9] (at 0.5 µM) is -45.7% (inactive); in assay [9] (setting [18]) it was -46.2%; in assay [9] (setting [19]), -87.1%; in assay [9] (setting [20]), -37.2%; in [10] (at 0.5 µM), -78.1% (inactive); in assay [10] (setting [21]) it was -51.1%. Further, the inhibition is -60.2% in assay [10] (setting [22]); -15.7% (inactive) in assay [11] (at 0.5 µM); -13.6% in assay [11] (setting [23]); -21.1% in assay [11] (setting [24]); -16.4% (inactive) in assay [12] (at 0.5 µM); -29.1% in assay [12] (setting [25]). Besides, the inhibition in [12] (setting [26]) was -13.1%; in [13] (at 0.5 µM) it was -18.6% (inactive); in [13] (setting [19]), -13.8%; in assay [13] (setting [20]) it was 1.78%; in assay [14] (setting [27]), 15%; in [14] (at 0.5 µM) it was -15.7% (inactive). Further, the inhibition in assay [14] (setting [28]) was 9.66%; in assay [15] (at 0.5 µM), 6.38% (inactive); in assay [15] (setting [29]), 7.82%; in assay [15] (setting [30]), -1.55%.
With `CN(C)N=Nc1nc[nH]c1C(N)=O`, in assay [16], the survival is 12.2 (inactive). Also, in [8], the parasite load remaining was 83.6% (inactive) and 67% (inactive); the viability was 97.7% and 78.1%.
Take `CNCc1ccc(-c2[nH]c3cc(F)cc4c3c2CCNC4=O)cc1`: the inhibition was -10.6% (inactive) and -7.69% (inactive) in assay [9] (at 0.5 µM); -6.36% and 4.87% in assay [9] (setting [18]); 19.1% and -25% in assay [9] (setting [19]); -18.5% and -25.3% in [9] (setting [20]); -36.2% (inactive) and -5.02% (inactive) in [10] (at 0.5 µM); -29.2% and -1.4% in assay [10] (setting [21]). Further, the inhibition in assay [10] (setting [22]) was -44.8% and 9.17%; in [11] (at 0.5 µM), -4.75% (inactive) and 7.82% (inactive); in assay [11] (setting [23]), -19.4% and -2.99%; in assay [11] (setting [24]) it was -1.52% and 19.2%; in assay [12] (at 0.5 µM), 3.38% (inactive) and 18.2% (inactive); in [12] (setting [25]), -7.35% and 1.55%. The inhibition was -18.2% and 33.2% in assay [12] (setting [26]); -21.7% (inactive) and 11% (inactive) in [13] (at 0.5 µM); -36.4% and 1.09% in assay [13] (setting [19]); -18.9% and -8.07% in [13] (setting [20]); 7.87% and 16.2% in [14] (setting [27]); 2.14% (inactive) and 11.2% (inactive) in assay [14] (at 0.5 µM). In addition, the inhibition in [14] (setting [28]) was 1.67% and 2.25%; in assay [15] (at 0.5 µM) it was 5.22% (inactive) and 8.56% (inactive); in assay [15] (setting [29]), -3.65% and 3.02%; in assay [15] (setting [30]), 2.06% and 7.11%.
In the case of `O=C1C(CCC(O)c2ccc(F)cc2)C(c2ccc(O)cc2)N1c1ccc(F)cc1` (stereo unspecified), the z-score in [7] was -0.345 (inactive).
As to `CN(C)c1cc(NC(=O)CNC(C)(C)C)c(O)c2c1C[C@H]1C[C@H]3[C@H](N(C)C)C(=O)C(C(N)=O)=C(O)[C@@]3(O)C(=O)C1=C2O`, in assay [17], the remaining NAD is 10 nM (inactive).
As to `O=c1cc(-c2ccc(O)c(O)c2)oc2cc(O)cc(O)c12`, the period change in assay [3] is 0.085 h (inactive). Also, in assay [16], the survival is 0.75 (inactive). For the same compound, in [8], the parasite load remaining is 83% (inactive) and the viability worked out at 96.4%.
